According to the supplement of paper PMC4166925:
± gives the standard deviation of the averaged measurements. In all, about 33,000 sequences were measured (“E-score (dimensionless, -0.5 to 0.5)”: median about -0.049, highest 2% from about 0.37 on). Shown is part of a subset that was picked to be rich in the highest values.

System: T1, PmTbr T-box DNA-binding domain (GST fusion)
T1 sequence: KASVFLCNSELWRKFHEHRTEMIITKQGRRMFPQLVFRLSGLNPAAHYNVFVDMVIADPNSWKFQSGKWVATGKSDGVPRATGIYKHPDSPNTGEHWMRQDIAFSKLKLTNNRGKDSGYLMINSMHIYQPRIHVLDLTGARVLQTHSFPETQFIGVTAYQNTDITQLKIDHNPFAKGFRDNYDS
Assay: PBM E-score of 8-mer (E-score (dimensionless, -0.5 to 0.5)); Tbr is Tbrain of the sea star Patiria miniata (Pm) or the sea urchin Strongylocentrotus purpuratus (Sp); higher = stronger binding preference
Conditions: the construct has about 5 more residues each side
How it was run: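 Using the Universal PBM Analysis Suite, every ungapped 8-mer received an enrichment E-score averaged over duplicate arrays. Probe intensities came from double-stranded Universal Agilent oligonucleotide arrays incubated with 200 nM GST-fused Tbr T-box DNA-binding domain in PBS (pH 7.5). That protein was expressed in BL21 E. coli at 20 °C and purified by glutathione affinity chromatography.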

In order of falling “PBM E-score of 8-mer” value:
1. AAGGTGTG  0.4811 ± 0.0016
2. ACACCTAC  0.4763 ± 0.0017
3. ACACCTGT  0.472 ± 0.00061
4. AAGTGTTA  0.467 ± 0.0064
5. ACACCTAT  0.4662 ± 0.00073
6. ACACCTAA  0.463 ± 0.0018
7. ACACCTAG  0.462 ± 0.0066
8. ACGTGTTA  0.442 ± 0.015
9. AAGTGTTG  0.437 ± 0.006
10. GCACCTCC  0.4324 ± 0.002
11. ACAAGGTG  0.429 ± 0.006
12. AATGTGTC  0.425 ± 0.0071
13. GGTGATAA  0.413 ± 0.018
14. AATGTGTG  0.408 ± 0.014
15. TGTGATAA  0.406 ± 0.046
16. GTCGACAC  0.406 ± 0.013
17. AGAAGGTG  0.403 ± 0.0068
18. ACACCCCT  0.4 ± 0.027
19. ATCGACAC  0.398 ± 0.025
20. ACACCCCG  0.397 ± 0.029
21. ACACGTCG  0.391 ± 0.018
22. ATAAGGTG  0.387 ± 0.0095
23. CTCGACAC  0.387 ± 0.029
24. GAGTGTTA  0.385 ± 0.012
25. TCACCTAA  0.383 ± 0.0065
26. AGCAACAC  0.383 ± 0.0078
27. GCACCTAC  0.382 ± 0.0042
28. ACACCCCA  0.382 ± 0.015
29. GGCAACAC  0.38 ± 0.0047
30. ACACCCCC  0.379 ± 0.017
31. ACGTGTTG  0.3744 ± 0.0004
32. ACACGTTG  0.374 ± 0.0049
33. GCACCTAA  0.373 ± 0.016
34. ACACGTTA  0.3709 ± 0.0015
35. GGTGATAC  0.364 ± 0.025
36. ACACGTCA  0.361 ± 0.0048
37. CGCAACAC  0.356 ± 0.033
38. ACACGTCT  0.355 ± 0.021
39. GCACCTCA  0.35 ± 0.037
40. ACACCCGG  0.3462 ± 0.00071
41. ACACCCAG  0.339 ± 0.021
42. GGCGAGAA  0.339 ± 0.005
43. ACACGTTC  0.337 ± 0.013
44. GCGTGTTA  0.336 ± 0.036
45. ACGGTGTG  0.324 ± 0.012
46. CAGTGTTA  0.322 ± 0.0036
47. AGTGATAA  0.317 ± 0.052
48. CATGTGTC  0.309 ± 0.03
49. CCACCTCC  0.305 ± 0.024
50. GACGACAC  0.305 ± 0.034
51. AAGTGTTC  0.298 ± 0.012
52. GTCGACAA  0.295 ± 0.022
53. TCACCCCA  0.277 ± 0.028
54. CCACCTAC  0.273 ± 0.049
55. AATGTGCG  0.27 ± 0.012
56. CCACCTAG  0.264 ± 0.0049
57. CGTGATAA  0.251 ± 0.034
58. CTCGACAG  0.244 ± 0.018
59. GCACCCCA  0.242 ± 0.0042
60. CCGTGTTA  0.24 ± 0.041
61. ATCGACAG  0.236 ± 0.032
62. CCACCCCG  0.235 ± 0.033
63. AGTTGGCG  0.229 ± 0.039
64. AATGTGTA  0.226 ± 0.029
65. GCACCCCC  0.226 ± 0.047
66. ATCGACAA  0.222 ± 0.036
67. ACACCGGT  0.22015 ± 2.8e-05
68. ACGTGTTC  0.2198 ± 0.001
69. ACACTGAC  0.209 ± 0.018
70. ACACGTAG  0.206 ± 0.0044
71. AAGTGGTA  0.165 ± 0.013
72. AATGTGGC  0.163 ± 0.0047
73. ATGCGTCA  0.161 ± 0.013
74. ACAAGGTC  0.1572 ± 0.00086
75. GTCGACGA  0.155 ± 0.015
76. CCACCTAA  0.146 ± 0.058
77. CTAGATTC  0.139 ± 0.039
78. CTCGACAA  0.131 ± 0.017
79. CCACGTTA  0.131 ± 0.0074
80. TGATACAA  0.126 ± 0.037
81. ATAAGTGG  0.124 ± 0.042
82. CTCCATCA  0.123 ± 0.077
83. ACGTGTAG  0.118 ± 0.015
84. AAACCTAG  0.113 ± 0.032
85. CTTTGTCC  0.109 ± 0.0064
86. TTGCGCAA  0.108 ± 0.0064
87. AGCAACAA  0.0934 ± 0.021
88. GTACAGTA  0.0854 ± 0.013
89. ACAGACAT  0.0773 ± 0.016
90. CGCAACAG  0.0766 ± 0.031
91. CTCGCTAC  0.0679 ± 0.05
92. AGCAACAG  0.0636 ± 0.029
93. GCCCAACA  0.0617 ± 0.0082
94. GTTGATCA  0.0616 ± 0.0014
95. GGCAACAA  0.05 ± 0.0035
96. GGCGAACA  0.0467 ± 0.018
97. ATACCTAA  0.0416 ± 0.058
98. AAACCTGT  0.0415 ± 0.013
99. AATGGACA  0.0325 ± 0.009
100. AAGTGTAC  0.0291 ± 0.019
101. GAACTACA  0.0281 ± 0.036
102. ATAAGGTA  0.0248 ± 0.096
103. CACAGTCC  0.0117 ± 0.032
104. CCACCCCC  0.00912 ± 0.024
105. CGCACAAA  0.00904 ± 0.0019
106. TATGATAA  -0.0124 ± 0.036
107. AACAGCCC  -0.015 ± 0.027
108. CGGTCAAC  -0.0198 ± 0.048
109. ACAAGGTA  -0.0243 ± 0.03
110. GTCAAACA  -0.0272 ± 0.074
111. GCCATAAA  -0.0292 ± 0.012
112. ATACCTAT  -0.0294 ± 0.018
113. CTGAAACC  -0.0317 ± 0.0024
114. GGTAAGTA  -0.0321 ± 0.051
115. AAAGGCAC  -0.0325 ± 0.013
116. CTTCTGGC  -0.0431 ± 0.0062
117. ATGCCAGC  -0.0462 ± 0.0027
118. GGACCTAA  -0.0476 ± 0.0062
119. GGACGCAC  -0.0479 ± 0.052
120. ACAATGTC  -0.048 ± 0.0089
121. CAATGGAC  -0.0519 ± 0.011
122. CGAGCAAA  -0.0522 ± 0.042
123. CAGTGTTC  -0.0572 ± 0.047
124. ACTGATCG  -0.0574 ± 0.0033
125. AAGAATCG  -0.0615 ± 0.066
126. ATTCCTCG  -0.0674 ± 0.053
127. ACCCCTCT  -0.0694 ± 0.019
128. AAACCTAA  -0.0751 ± 0.036
129. GAGTGTAC  -0.079 ± 0.061
130. GTAGGAAA  -0.0915 ± 0.041
131. TGCCCACA  -0.0968 ± 0.015
132. GGAGAGGA  -0.1 ± 0.0036
133. AAAATTCT  -0.1 ± 0.051
134. CTCTAACC  -0.103 ± 0.089
135. ATGACCAG  -0.119 ± 0.011
136. CTCCCCAA  -0.12 ± 0.0034
137. ATAGCTCC  -0.134 ± 0.022
138. AACGGGGT  -0.136 ± 0.084
139. ATAAGGTC  -0.146 ± 0.021
140. ACTGCACG  -0.149 ± 0.031
141. AAGATCGA  -0.152 ± 0.084
142. ACCCCCCT  -0.152 ± 0.11
143. AAGGTTTG  -0.16 ± 0.015
144. GGCATTAC  -0.165 ± 0.0079
145. ACGGCCTC  -0.166 ± 0.071
146. ATACCTAC  -0.172 ± 0.0048
147. CGTGCTCC  -0.172 ± 0.017
148. AATAGACT  -0.175 ± 0.072
149. ATGCTATA  -0.182 ± 0.01
150. GATACAGA  -0.189 ± 0.0045
151. GCAGGGGC  -0.193 ± 0.12
152. AGCCTCCT  -0.194 ± 0.057
153. AGAGCACT  -0.194 ± 0.044
154. CTTGGGGA  -0.196 ± 0.039
155. AGAAGGTA  -0.2003 ± 0.00059
156. ATAGCCAA  -0.2 ± 0.05
157. AATGGCTG  -0.207 ± 0.038
158. GTAGTGCA  -0.21 ± 0.062
159. CAGCAATC  -0.21244 ± 7.8e-05
160. AGACCTAT  -0.2143 ± 0.00038
161. AGATAGAT  -0.217 ± 0.015
162. AAACGTTG  -0.22 ± 0.042
163. TGACCTAA  -0.228 ± 0.013
164. GTACCTAA  -0.248 ± 0.013
165. GCTCTAGA  -0.268 ± 0.07
166. GTACCTAC  -0.272 ± 0.061
167. AGATGGAC  -0.281 ± 0.02
168. AGACCTAC  -0.292 ± 0.035
169. AGAAGGTC  -0.315 ± 0.034
170. AGGGATAC  -0.319 ± 0.026
171. AACGAGCC  -0.319 ± 0.096
172. CAGGGATA  -0.326 ± 0.061
173. GGATACCC  -0.327 ± 0.049
174. TCGGTCCA  -0.365 ± 0.015
